Outcome and AC50 data for ten compounds are collected here from PubChem BioAssay (EPA / NIEHS).

Structures are written as SMILES. “And” between values parts separate entries of the source, which are not always exact repeats. Equal entries are not always repeated. Results filed as inconclusive are left out. The source made the active and inactive calls. Rule for the calls: active = hit-call score of the fitted dose curve at least 0.9, where 1 is the maximum; inconclusive = response in the unintended direction; inactive = score below 0.9.

The target of assay [1] is human Opioid Receptor Delta 1 (Opiate D1), OPRD1 (gene 4985) (UniProt P41143). The assay can be described thus: NVS_GPCR_hOpiate_D1: NovaScreen (NVS) G Protein-Coupled Receptor Assay for human Opioid Receptor Delta 1 (Opiate D1) (AID 2283280). The essentials: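 Membrane preparations from CHO cells bearing the human receptor were incubated 1 h with test chemical, and bound radioligand was counted after filtration. Actives from 25 uM duplicate screening were retested in concentration-response.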
human Opioid Receptor Delta 1 (Opiate D1), OPRD1 (gene 4985), sequence (P41143 whole entry, looked up): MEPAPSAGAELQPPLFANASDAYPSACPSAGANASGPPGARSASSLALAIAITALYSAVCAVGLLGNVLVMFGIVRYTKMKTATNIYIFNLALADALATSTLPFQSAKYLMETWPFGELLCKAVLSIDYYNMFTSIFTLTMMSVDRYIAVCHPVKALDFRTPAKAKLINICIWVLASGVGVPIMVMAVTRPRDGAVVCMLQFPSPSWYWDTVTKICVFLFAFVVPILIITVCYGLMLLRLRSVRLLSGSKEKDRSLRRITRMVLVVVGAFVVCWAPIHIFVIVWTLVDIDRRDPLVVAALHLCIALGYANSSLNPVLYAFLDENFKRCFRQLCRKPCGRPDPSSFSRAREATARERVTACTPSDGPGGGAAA

In assay [2] the target is human Thromboxane A2 Receptor (TXA2), TBXA2R (gene 6915) (UniProt P21731). As to the kind of experiment: NVS_GPCR_hTXA2: NovaScreen (NVS) G Protein-Coupled Receptor Assay for human Thromboxane A2 Receptor (TXA2) (AID 2283282).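 Note: actives reduce bound radioligand signal relative to DMSO baseline.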 The method, boiled down:
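Biochem binding, human platelets, cell-free; competitive radioligand displacement; 1 h; filter radiodetection. 25 uM duplicate primary, conc. series secondary; DMSO neg. ctrl.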

Assay [3] addresses human Orphanin, Opioid Related Nociceptin Receptor 1 (ORL1), OPRL1 (gene 4987) (UniProt P41146). As to the kind of experiment: NVS_GPCR_hORL1: NovaScreen (NVS) G Protein-Coupled Receptor Assay for human Orphanin, Opioid Related Nociceptin Receptor 1 (ORL1) (AID 2283283). The method, boiled down: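 Cell-free binding using HEK293-derived receptor protein: radioligand displacement measured by filter scintillation 1 hour after dosing. Primary testing at 25 uM in duplicate, followed by singleton concentration series up to 50 uM; DMSO served as negative control.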

The target in assay [4] is mouse Cholecystokinin, CCK1 Receptor (CCKA), Cckar (gene 12425) (UniProt O08786). The assay can be described thus: NVS_GPCR_mCCKAPeripheral: NovaScreen (NVS) G Protein-Coupled Receptor Assay for mouse Cholecystokinin, CCK1 Receptor (CCKA) (AID 2283285). The essentials:
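Chemicals were first screened in duplicate at 25 uM, with those meeting threshold (e.g., 30% inhibition) retested in singleton concentration series to 50 uM maximum. Binding of radioligand to mouse pancreatic membranes was read after 2 h by filtration and scintillation counting.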

Assay [5] deals with rat Adrenergic, Alpha 1, Non-selective Receptor (Adra1), Adra1a (gene 29412) (UniProt P43140). The assay can be described thus: NVS_GPCR_rAdra1_NonSelective: NovaScreen (NVS) G Protein-Coupled Receptor Assay for rat Adrenergic, Alpha 1, Non-selective Receptor (Adra1) (AID 2283289). The essentials:
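Chemicals first screened in duplicate at 25 uM, then actives tested in concentration series up to 50 uM. Binding measured as displacement of radioligand from rat forebrain membrane receptors, 1 h, filtration with scintillation readout; DMSO baseline.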

Assay [6] concerns the target human Opioid Receptor Mu (Opiate Mu), OPRM1 (gene 4988) (UniProt P35372). As to the kind of experiment: NVS_GPCR_hOpiate_mu: NovaScreen (NVS) G Protein-Coupled Receptor Assay for human Opioid Receptor Mu (Opiate Mu) (AID 2283290).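 Note: hits lower bound tracer signal versus DMSO meaning displacement of the ligand.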 The essentials:
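Cell-free radioligand binding to membranes from CHO cells expressing the receptor; bound tracer measured by filter-based scintillation counting 2.5 hours after dosing. Loss of signal versus DMSO baseline reflects displacement; primary screen at 25 uM in duplicate, actives followed up in concentration series.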

Assay [7] deals with mouse Cholecystokinin, CCK2 Receptor (CCKB), Cckbr (gene 12426) (UniProt P56481). As to the kind of experiment: NVS_GPCR_mCKKBCentral: NovaScreen (NVS) G Protein-Coupled Receptor Assay for mouse Cholecystokinin, CCK2 Receptor (CCKB) (AID 2283293). The essentials:
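Mouse forebrain membrane preparation incubated 2 h with chemical and radioligand; bound radioactivity counted after filtration. Single-concentration duplicate screen at 25 uM, then concentration series to 50 uM max for hits, DMSO as baseline.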

In assay [8] the target is guinea pig Serotonin, 5-Hydroxytryptamine Receptor 4 (5HT4), HTR4 (gene 100135548) (UniProt O70528). As to the kind of experiment: NVS_GPCR_g5HT4: NovaScreen (NVS) G Protein-Coupled Receptor Assay for guinea pig Serotonin, 5-Hydroxytryptamine Receptor 4 (5HT4) (AID 2283294). The method, boiled down:
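Compounds first screened in duplicate at 25 uM, actives followed up in concentration series. Binding measured as displacement of specific radioligand from guinea pig striatal membranes, 1 h, filter-based scintillation read-out versus DMSO baseline.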

Assay [9] addresses Muscarinic acetylcholine receptor M3 (Homo sapiens) (UniProt P20309). The assay can be described thus: NVS_GPCR_hM3: NovaScreen (NVS) G Protein-Coupled Receptor Assay for human Muscarinic, M3 Receptor (AID 2283272). The method, boiled down:
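Radioligand displacement binding on human M3 receptor in CHO-derived membranes, 1 h incubation, filter-based scintillation counting. Primary screen in duplicate at 25 uM; actives followed up in concentration series; loss of signal versus DMSO.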

The target of assay [10] is Muscarinic acetylcholine receptor M2 (Homo sapiens) (UniProt P08172). The assay can be described thus: NVS_GPCR_hM2: NovaScreen (NVS) G Protein-Coupled Receptor Assay for human Muscarinic, M2 Receptor (AID 2283273). The essentials:
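Filter-based radiodetection read bound radioligand 1 h after dosing CHO-derived membrane protein. Single-concentration duplicates (25 uM) first, then concentration-response for actives; signal loss versus DMSO scored.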

For assay [11], the target named is human Muscarinic, M4 Receptor, CHRM4 (gene 1132) (UniProt P08173). The assay can be described thus: NVS_GPCR_hM4: NovaScreen (NVS) G Protein-Coupled Receptor Assay for human Muscarinic, M4 Receptor (AID 2283274). The method, boiled down:
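Filter-based scintillation counting of radioligand bound to CHO-expressed human M4 preparations after 1 h; loss of signal fitted versus DMSO. Initial duplicate testing at 25 uM, concentration-response follow-up for actives.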

Assay [12] has as its target Muscarinic acetylcholine receptor M5 (Homo sapiens) (UniProt P08912). As to the kind of experiment: NVS_GPCR_hM5: NovaScreen (NVS) G Protein-Coupled Receptor Assay for human Muscarinic, M5 Receptor (AID 2283275). The method, boiled down:
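Chemicals passing a primary duplicate screen at 25 uM were run as singleton concentration series, maximum 50 uM. Displacement of a specific radioligand from CHO-extracted receptor was read by filter scintillation after 1 h, relative to DMSO.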

The target in assay [13] is Neuropeptide Y receptor type 2 (Homo sapiens) (UniProt P49146). The assay can be described thus: NVS_GPCR_hNPY2: NovaScreen (NVS) G Protein-Coupled Receptor Assay for human Neuropeptide Receptor Y2 (NPY2) (AID 2283277). The essentials:
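Chemicals were first tested in duplicate at 25 uM, then actives in singleton concentration series to 50 uM. Tracer binding to SK-N-MC-derived protein measured cell-free after 1 h via filter scintillation; signal loss relative to DMSO.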

The target in assay [14] is guinea pig Bradykinin Receptor B2 (BK2), BDKRB2 (gene 100135486) (UniProt O70526). The assay can be described thus: NVS_GPCR_gBK2: NovaScreen (NVS) G Protein-Coupled Receptor Assay for guinea pig Bradykinin Receptor B2 (BK2) (AID 2283292). The method, boiled down: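 Guinea pig ileum membrane preparation incubated 1 h with radioligand and test chemical; bound counts measured after filtration. Primary duplicate screening at 25 uM, then singleton concentration series with a 50 uM top dose; DMSO as baseline.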

The target in assay [15] is human Neurokinin, NK2 Receptor, TACR2 (gene 6865) (UniProt P21452). As to the kind of experiment: NVS_GPCR_hNK2: NovaScreen (NVS) G Protein-Coupled Receptor Assay for human Neurokinin, NK2 Receptor (AID 2283278).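 Note: actives reduce bound radioligand signal relative to DMSO baseline.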 The method, boiled down:
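CHO-derived membrane protein, radioligand displacement, filter scintillation read at 4 h post-dose. Single-point 25 uM in duplicate, then concentration series for actives; DMSO as negative control.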

The target in assay [16] is human Vasopressin 1A Receptor (V1A), AVPR1A (gene 552) (UniProt P37288). As to the kind of experiment: NVS_GPCR_hV1A: NovaScreen (NVS) G Protein-Coupled Receptor Assay for human Vasopressin 1A Receptor (V1A) (AID 2283284). The method, boiled down:
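Single-concentration duplicate screen at 25 uM, with concentration-response follow-up (top 50 uM) for actives. The assay measured displacement of a radioligand from human platelet-derived receptor after 1.5 h, detected by filtration and scintillation counting.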

The subject of assay [17] is rabbit Platelet Activating Factor Receptor (PAF), gene 100354046. As to the kind of experiment: NVS_GPCR_rabPAF: NovaScreen (NVS) G Protein-Coupled Receptor Assay for rabbit Platelet Activating Factor Receptor (PAF) (AID 2283287). The method, boiled down: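 Rabbit platelet membrane preparation; radioligand displacement read by filter-based scintillation counting 1 h after dosing, loss of signal versus DMSO. Primary screen in duplicate at 25 uM, actives followed up in concentration series.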

The target in assay [18] is rat Serotonin, 5-Hydroxytryptamine Receptor 1 (5HT1), Non-Selective Binding, Htr1a (gene 24473) (UniProt P19327). As to the kind of experiment: NVS_GPCR_r5HT1_NonSelective: NovaScreen (NVS) G Protein-Coupled Receptor Assay for rat Serotonin, 5-Hydroxytryptamine Receptor 1 (5HT1), Non-Selective Binding (AID 2283286). The essentials: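 Binding of a radioligand to rat cortex membranes is read by filtration and scintillation counting after 1 h. Compounds were screened at 25 uM in duplicate. Actives were then titrated to a top of 50 uM. DMSO is the baseline.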

For assay [19], the target named is human Neurotensin Receptor (NTS), NTSR1 (gene 4923) (UniProt P30989). As to the kind of experiment: NVS_GPCR_hNTS: NovaScreen (NVS) G Protein-Coupled Receptor Assay for human Neurotensin Receptor (NTS) (AID 2283279). The method, boiled down: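 Compounds competed with a radiolabelled ligand for binding to CHO-derived human neurotensin receptor; bound signal counted after filtration, 1 h. Screened first at a single concentration of 25 uM in duplicate, then concentration series to 50 uM maximum for actives.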

In assay [20] the target is human Neuropeptide Receptor Y1 (NPY1), NPY1R (gene 4886) (UniProt P25929). The assay can be described thus: NVS_GPCR_hNPY1: NovaScreen (NVS) G Protein-Coupled Receptor Assay for human Neuropeptide Receptor Y1 (NPY1) (AID 2283276). The method, boiled down:
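Displacement of specific radioligand from NPY1 receptor of SK-N-MC origin, read by filtration and scintillation after 1 h. Compounds first tested at 25 uM in duplicate, then actives in concentration series; signal loss relative to DMSO.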

guinea pig Serotonin, 5-Hydroxytryptamine Receptor 4 (5HT4), HTR4 (gene 100135548), sequence (O70528 whole entry, looked up): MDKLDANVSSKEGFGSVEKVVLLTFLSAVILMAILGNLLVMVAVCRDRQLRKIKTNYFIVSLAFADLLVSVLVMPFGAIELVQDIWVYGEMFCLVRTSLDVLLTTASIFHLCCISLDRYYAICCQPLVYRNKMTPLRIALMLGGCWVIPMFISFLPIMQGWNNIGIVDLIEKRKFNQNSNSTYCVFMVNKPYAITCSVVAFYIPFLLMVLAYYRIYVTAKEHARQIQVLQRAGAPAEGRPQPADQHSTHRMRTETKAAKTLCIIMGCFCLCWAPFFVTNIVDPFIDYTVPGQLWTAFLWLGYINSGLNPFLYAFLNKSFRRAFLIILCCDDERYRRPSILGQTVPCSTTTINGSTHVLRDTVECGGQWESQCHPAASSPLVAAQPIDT
Muscarinic acetylcholine receptor M2 (Homo sapiens), sequence (P08172 whole entry, looked up): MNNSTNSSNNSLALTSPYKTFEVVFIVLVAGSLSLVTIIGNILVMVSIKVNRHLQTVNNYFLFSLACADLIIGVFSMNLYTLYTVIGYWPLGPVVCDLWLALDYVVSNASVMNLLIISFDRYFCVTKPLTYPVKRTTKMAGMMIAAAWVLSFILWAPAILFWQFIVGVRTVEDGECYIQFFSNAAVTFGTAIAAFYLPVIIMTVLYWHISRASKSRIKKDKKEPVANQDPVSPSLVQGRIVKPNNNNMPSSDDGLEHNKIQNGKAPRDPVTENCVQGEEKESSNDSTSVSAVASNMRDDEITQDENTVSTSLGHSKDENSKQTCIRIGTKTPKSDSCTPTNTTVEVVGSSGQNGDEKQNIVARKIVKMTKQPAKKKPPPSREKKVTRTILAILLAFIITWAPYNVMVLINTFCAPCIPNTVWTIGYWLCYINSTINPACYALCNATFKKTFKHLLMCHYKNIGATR
human Muscarinic, M4 Receptor, CHRM4 (gene 1132), sequence (P08173 whole entry, looked up): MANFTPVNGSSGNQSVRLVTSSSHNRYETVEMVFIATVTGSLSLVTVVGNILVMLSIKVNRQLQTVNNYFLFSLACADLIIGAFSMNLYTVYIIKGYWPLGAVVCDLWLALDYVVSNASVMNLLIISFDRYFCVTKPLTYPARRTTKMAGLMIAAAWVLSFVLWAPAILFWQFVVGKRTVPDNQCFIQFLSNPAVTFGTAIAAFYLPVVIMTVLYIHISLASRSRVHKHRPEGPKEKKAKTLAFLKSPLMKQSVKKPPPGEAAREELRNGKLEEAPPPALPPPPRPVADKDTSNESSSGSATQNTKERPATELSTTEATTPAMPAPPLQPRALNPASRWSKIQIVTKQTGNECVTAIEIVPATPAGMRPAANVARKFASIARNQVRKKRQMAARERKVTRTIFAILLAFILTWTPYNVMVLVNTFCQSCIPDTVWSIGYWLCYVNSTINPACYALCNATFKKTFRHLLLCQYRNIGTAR
human Opioid Receptor Mu (Opiate Mu), OPRM1 (gene 4988), sequence (P35372 whole entry, looked up): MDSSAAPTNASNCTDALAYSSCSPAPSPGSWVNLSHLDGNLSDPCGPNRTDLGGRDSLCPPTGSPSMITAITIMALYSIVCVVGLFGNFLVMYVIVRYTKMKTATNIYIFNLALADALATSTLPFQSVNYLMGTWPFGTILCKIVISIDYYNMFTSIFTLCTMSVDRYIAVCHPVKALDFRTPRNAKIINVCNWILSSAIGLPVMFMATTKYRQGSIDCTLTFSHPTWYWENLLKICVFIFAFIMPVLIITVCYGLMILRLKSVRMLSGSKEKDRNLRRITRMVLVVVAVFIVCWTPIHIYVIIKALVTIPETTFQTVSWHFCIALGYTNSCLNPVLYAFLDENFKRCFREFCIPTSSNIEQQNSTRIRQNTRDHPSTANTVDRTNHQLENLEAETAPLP
mouse Cholecystokinin, CCK2 Receptor (CCKB), Cckbr (gene 12426), sequence (P56481 whole entry, looked up): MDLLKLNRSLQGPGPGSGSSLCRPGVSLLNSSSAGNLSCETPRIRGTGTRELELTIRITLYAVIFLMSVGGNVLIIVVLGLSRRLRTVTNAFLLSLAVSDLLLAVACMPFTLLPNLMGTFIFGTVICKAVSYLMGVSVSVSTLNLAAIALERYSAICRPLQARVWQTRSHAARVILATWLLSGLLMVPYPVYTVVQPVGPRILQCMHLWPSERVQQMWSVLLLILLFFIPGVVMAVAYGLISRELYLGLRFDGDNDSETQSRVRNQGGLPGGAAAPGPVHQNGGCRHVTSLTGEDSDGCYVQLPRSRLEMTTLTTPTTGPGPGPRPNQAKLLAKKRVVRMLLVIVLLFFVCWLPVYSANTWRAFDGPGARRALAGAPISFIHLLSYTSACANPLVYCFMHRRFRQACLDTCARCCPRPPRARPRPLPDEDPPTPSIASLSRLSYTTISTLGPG
Muscarinic acetylcholine receptor M5 (Homo sapiens), sequence (P08912 whole entry, looked up): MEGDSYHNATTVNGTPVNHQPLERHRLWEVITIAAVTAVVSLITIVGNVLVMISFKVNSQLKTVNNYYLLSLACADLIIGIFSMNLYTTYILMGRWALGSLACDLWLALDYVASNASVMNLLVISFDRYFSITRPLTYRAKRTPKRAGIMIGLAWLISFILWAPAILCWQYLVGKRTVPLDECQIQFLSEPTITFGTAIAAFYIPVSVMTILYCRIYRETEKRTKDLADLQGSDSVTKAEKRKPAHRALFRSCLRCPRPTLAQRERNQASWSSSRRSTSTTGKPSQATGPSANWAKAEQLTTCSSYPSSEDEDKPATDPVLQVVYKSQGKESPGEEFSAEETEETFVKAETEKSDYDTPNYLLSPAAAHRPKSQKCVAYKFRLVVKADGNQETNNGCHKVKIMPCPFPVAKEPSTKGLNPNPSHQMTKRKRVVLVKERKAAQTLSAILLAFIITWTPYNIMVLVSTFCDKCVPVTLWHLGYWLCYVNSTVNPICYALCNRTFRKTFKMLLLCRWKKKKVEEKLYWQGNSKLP
rat Adrenergic, Alpha 1, Non-selective Receptor (Adra1), Adra1a (gene 29412), sequence (P43140 whole entry, looked up): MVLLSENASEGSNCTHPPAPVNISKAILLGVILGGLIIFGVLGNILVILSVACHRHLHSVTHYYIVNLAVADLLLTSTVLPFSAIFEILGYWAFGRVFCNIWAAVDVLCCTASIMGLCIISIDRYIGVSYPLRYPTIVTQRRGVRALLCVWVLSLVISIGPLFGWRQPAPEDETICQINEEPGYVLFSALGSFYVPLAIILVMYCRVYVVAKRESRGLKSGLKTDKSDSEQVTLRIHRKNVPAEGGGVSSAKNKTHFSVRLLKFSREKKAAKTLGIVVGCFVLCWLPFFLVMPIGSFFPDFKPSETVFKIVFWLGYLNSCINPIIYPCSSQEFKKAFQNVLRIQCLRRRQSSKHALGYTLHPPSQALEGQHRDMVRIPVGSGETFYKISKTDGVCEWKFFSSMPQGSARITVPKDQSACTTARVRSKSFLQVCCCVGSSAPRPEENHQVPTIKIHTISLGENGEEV
human Neurokinin, NK2 Receptor, TACR2 (gene 6865), sequence (P21452 whole entry, looked up): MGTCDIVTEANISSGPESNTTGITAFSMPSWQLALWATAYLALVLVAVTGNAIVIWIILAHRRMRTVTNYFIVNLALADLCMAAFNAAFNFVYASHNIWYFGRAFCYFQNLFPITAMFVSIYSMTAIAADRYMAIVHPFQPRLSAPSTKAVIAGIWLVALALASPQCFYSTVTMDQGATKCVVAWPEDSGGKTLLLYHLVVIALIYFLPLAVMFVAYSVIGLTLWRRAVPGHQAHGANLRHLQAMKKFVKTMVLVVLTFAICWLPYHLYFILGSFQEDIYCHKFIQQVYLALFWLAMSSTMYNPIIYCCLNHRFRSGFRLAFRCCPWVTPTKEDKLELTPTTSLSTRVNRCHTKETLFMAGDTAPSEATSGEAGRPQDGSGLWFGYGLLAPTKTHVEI
human Orphanin, Opioid Related Nociceptin Receptor 1 (ORL1), OPRL1 (gene 4987), sequence (P41146 whole entry, looked up): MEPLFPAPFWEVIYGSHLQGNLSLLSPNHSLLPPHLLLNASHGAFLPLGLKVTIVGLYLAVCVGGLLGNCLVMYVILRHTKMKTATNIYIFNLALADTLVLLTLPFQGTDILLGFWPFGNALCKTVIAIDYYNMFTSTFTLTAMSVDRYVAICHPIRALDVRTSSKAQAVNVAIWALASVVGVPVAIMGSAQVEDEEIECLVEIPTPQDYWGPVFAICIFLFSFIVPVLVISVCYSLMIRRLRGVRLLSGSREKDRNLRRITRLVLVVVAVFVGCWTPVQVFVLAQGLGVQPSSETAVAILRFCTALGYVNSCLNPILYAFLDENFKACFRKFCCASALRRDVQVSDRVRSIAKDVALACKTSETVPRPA
Muscarinic acetylcholine receptor M3 (Homo sapiens), sequence (P20309 whole entry, looked up): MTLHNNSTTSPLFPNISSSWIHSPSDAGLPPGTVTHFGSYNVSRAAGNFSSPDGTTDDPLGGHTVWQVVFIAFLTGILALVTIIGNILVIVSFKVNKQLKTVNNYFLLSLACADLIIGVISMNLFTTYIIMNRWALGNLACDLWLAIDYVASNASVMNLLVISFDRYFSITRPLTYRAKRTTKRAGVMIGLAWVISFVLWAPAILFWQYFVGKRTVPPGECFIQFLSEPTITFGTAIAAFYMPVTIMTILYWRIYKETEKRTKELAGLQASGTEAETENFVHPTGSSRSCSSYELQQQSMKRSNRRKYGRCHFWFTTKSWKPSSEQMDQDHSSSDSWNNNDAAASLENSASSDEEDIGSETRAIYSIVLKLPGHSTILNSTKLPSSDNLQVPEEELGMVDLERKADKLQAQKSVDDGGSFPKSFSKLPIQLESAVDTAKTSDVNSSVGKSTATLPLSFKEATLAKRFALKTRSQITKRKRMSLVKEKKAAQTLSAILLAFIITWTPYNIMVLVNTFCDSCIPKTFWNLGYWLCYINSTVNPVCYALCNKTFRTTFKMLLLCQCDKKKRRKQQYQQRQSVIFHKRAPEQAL

The AC50 is the midpoint of the concentration-response curve, whichever way the signal moves. Take `CC/C(=C(/CC)c1ccc(O)cc1)c1ccc(O)cc1`: the compound was classed as inactive in assay [1] and in assay [5]. Besides, the AC50 in assay [2] is 15.3 µM (active); in [3], 11.4 µM (active); in [4] it was 12.5 µM (active); in assay [6], 5.64 µM (active) and 4.96 µM (active) and 10.7 µM (active); in [7] it was 37.9 µM (active); in assay [8], 39.4 µM (active).
Regarding `COc1ccc2cc(S(=O)(=O)N[C@H](CC(=O)N[C@H](Cc3ccc(CN4[C@H](C)CCC[C@@H]4C)cc3)C(=O)N(C)C(C)C)c3ccc4c(c3)OCO4)ccc2c1`, the AC50 is 14.2 µM (active) in [9]; 0.535 µM (active) in [10]; 2.44 µM (active) in [11]; 4.37 µM (active) in [12]; 2.17 µM (active) in assay [13]; 15.7 µM (active) in [5]. Moreover, the concentration at half-maximal activity (AC50) is 8.69 µM (active) in assay [6], 13.8 µM (active) in assay [14] and 16.8 µM (active) in assay [8].
Turning to `CC[C@H](NC(=O)c1cc(F)ccc1NS(=O)(=O)c1cccc2cccnc12)c1ccccc1`, the call in assay [1] and in assay [6] was inactive.
Take `C[C@]12CC[C@@H]3c4ccc(O)cc4CC[C@H]3[C@@H]1CCC2=O`: the compound was classed as inactive in assay [1] and in assay [8].
Turning to `O=CCCCC=O`, the call in assay [15] was inactive.
In the case of `CCCCCCCCN(C)CCCCCCCC`, in assay [11], the compound was called inactive.
With `Cc1occc1C(=O)Nc1ccc(C(=O)N2CCC(F)(F)/C(=C\C(=O)N3CCC(N4CCCCC4)CC3)c3ccccc32)cc1`, the AC50 in [10] is 4.43 µM (active); in assay [11] it was 7.11 µM (active); in assay [12], 5.91 µM (active); in [16], 0.00237 µM (active); in assay [17] it was 2.76 µM (active); in [5], 6.08 µM (active). Further, the AC50 in assay [8] was 0.579 µM (active).
On to `COc1cccc([C@H](O)C2CCN(CCc3ccc(F)cc3)CC2)c1OC`, for which the compound was called inactive in assay [9] and in assay [12]. Besides, the AC50 in assay [18] was 25 µM (active); in [6] it was 12.6 µM (active); in [8], 25 µM (active).
With `CCCC(=O)OCCC(C)C`, the AC50 in [19] is 15 µM (active). For the same compound, in [7], the compound was classed as inactive.
`CN(C)c1ccc(C(=C2C=CC(=[N+](C)C)C=C2)c2ccc(N(C)C)cc2)cc1`: the concentration at half-maximal activity (AC50) in assay [10] was 0.939 µM (active); in [11] it was 0.863 µM (active); in [12] it was 0.861 µM (active); in assay [20], 13.3 µM (active); in [13], 16.6 µM (active); in assay [15], 3.82 µM (active). In addition, the concentration at half-maximal activity (AC50) in assay [1] was 8.5 µM (active); in [3] it was 21.8 µM (active); in assay [4] it was 10.8 µM (active); in assay [5], 4.81 µM (active); in [6], 2.5 µM (active); in assay [14], 12.3 µM (active). Also, the AC50 is 10.3 µM (active) in [7] and 7.22 µM (active) in assay [8].
